In PubChem BioAssay AID372 (MTDP, 2006):
The campaign covered roughly 100,000 compounds. About 770 (0.77%) were called active. No stated cut-off is given here; in the data, active means inhibition above about 50%; inactive means the rest. The entries come from a sample that favours actives as a whole.

target: Gag-Pol polyprotein (Human immunodeficiency virus type 1 group M subtype B (isolate HXB2)) (UniProt P04585); assay: RNase H inhibition, HIV 1 Gag Pol polyprotein, FRET biochemical assay, screening (AID 372); settings: HIV-1 RT RNase H, FRET RNA/DNA substrate fluorescence; at 10 µM; stronger effect = higher value

SMILES	inhibition
Cc1ccc(C(=O)NCc2ccco2)cc1	0% (inactive)
O=C1NC(=Nc2ccc(F)cc2)S/C1=C/c1ccc(-c2ccc([N+](=O)[O-])cc2)o1	51% (active)
COc1cc(NC(=O)c2cc(Cl)c(OC)c(Cl)c2)ccc1NC(=O)c1cc2ccccc2o1	52% (active)
CS(=O)(=O)N(Cc1ccc(Cl)cc1)c1ccc(C(=O)Nc2cccc(C(F)(F)F)c2)cc1	1% (inactive)
Cc1ccnc(NC(=O)c2ccc(OCC(C)C)cc2)c1	0% (inactive)
Cc1ccc(N=C2NC(=O)/C(=C/c3ccccc3)S2)cc1	9% (inactive)
O=C(/C=C/c1ccc(-c2cc(Cl)cc(Cl)c2)o1)c1ccccc1	51% (active)
O=C1NC(=O)N(c2ccccc2)C(=O)/C1=C/c1cccn1-c1ccc(Br)cc1	29% (inactive)
Cc1ccc2oc(-c3ccc(NC(=O)c4ccc(Br)cc4)cc3)nc2c1	55% (active)
Cc1ccc(S(=O)(=O)/N=C2\C=CC(=O)C(Br)=C2)cc1	20% (inactive)
Cc1cc(-c2ccc(C=C3C(=O)N(C)C(=O)N(C)C3=O)o2)c([N+](=O)[O-])cc1C	6% (inactive)
O=C1NC(=Nc2cccc(Cl)c2Cl)S/C1=C\c1ccc(O)c(O)c1	89% (active)
Cc1nn(C(=O)C(C)N2C(=O)c3ccccc3C2=O)c(C)c1Br (stereo unspecified)	41% (inactive)
COc1cc(N/C=C(/C#N)c2nc(-c3ccc(OC)c(OC)c3)cs2)c(OC)cc1Cl	48% (inactive)
CCC(CC)C(=O)Nc1ccc(Cl)cc1Cl	13% (inactive)
Cn1cccc1/C=C1/C(=O)NC(=S)N(c2cccc(Cl)c2)C1=O	31% (inactive)
O=C(NNC(=O)c1cccc(C#Cc2ccccc2)c1)c1ccc(Br)cc1	46% (inactive)
CCN(CC)S(=O)(=O)c1ccc(C(C)(C)C)cc1	15% (inactive)
COc1cc(C(=S)N2CCC(C)CC2)ccc1O	7% (inactive)
COc1cc(/C=C2\SC(=S)N(NC(=O)c3ccc(Br)cc3)C2=O)ccc1O	23% (inactive)
CCOc1cccc(C(=O)NC(=S)Nc2ccc(-c3nc4cc(CC)ccc4o3)cc2)c1	5% (inactive)
CCOC(=O)c1sc(NC(=O)c2cc(Cl)ccc2OC)c(C(N)=O)c1C	2% (inactive)
O=C(O)c1ccc(Oc2ccc3c(c2)C(=O)N(c2ccc([N+](=O)[O-])cc2)C3=O)cc1	3% (inactive)
Cc1ccc(/C=C2\SC(=Nc3ccc(F)cc3)NC2=O)o1	26% (inactive)

SMILES	inhibition
O=C1NC(=Nc2ccc(O)cc2)S/C1=C\c1ccc([N+](=O)[O-])cc1	4% (inactive)
Cc1cc(C)cc(OCCOc2ccc([N+](=O)[O-])cc2/C=C2\SC(=S)NC2=O)c1	38% (inactive)
Cc1ccc2nc(-c3ccc(NC(=O)/C=C/c4ccco4)cc3)oc2c1	11% (inactive)
Cc1ccccc1OCCOc1ccc(Br)cc1/C=C1\SC(N)=NC1=O	33% (inactive)
O=C1S/C(=C/c2cccc(Br)c2)C(=O)N1c1ccccc1	12% (inactive)
O=C(/C(=C/c1ccccc1)c1nc2ccccc2[nH]1)c1ccccc1	6% (inactive)
N#C/C(=C/c1ccc(O)cc1)C(=O)Nc1ccc(O)cc1	8% (inactive)
CCOC(=O)C1=C(C)N=c2s/c(=C/c3ccc(-c4cccc(Cl)c4)o3)c(=O)n2C1c1ccc(OC)c(OC)c1 (stereo unspecified)	52% (active)
O=C1C=CC(=NS(=O)(=O)c2ccc(Cl)cc2)C=C1	28% (inactive)
C#CCOc1ccc(C=C2C(=O)NC(=S)NC2=O)cc1Br	19% (inactive)
COc1cccc2c1NC(c1ccc([N+](=O)[O-])cc1)C1CC=CC21 (stereo unspecified)	51% (active)
Cc1ccc(C)n1-c1ccc(Cl)c(C(=O)O)c1	53% (active)
CC(C)(C)N1C(=O)c2ccc(C(=O)c3ccc(C(=O)O)cc3)cc2C1=O	0% (inactive)
COC(=O)C1=C(C(=O)OC)SC(=C2C(=S)C(C)(C)N(C(=O)/C=C/c3ccc(OC)c(OC)c3)c3ccc(C)cc32)S1	40% (inactive)
CC(C)C(=O)NS(=O)(=O)c1ccc(N)cc1	5% (inactive)
COc1cc(/C=C2\C(=O)N(c3nc(-c4ccc(Cl)cc4)cs3)N=C2C)cc(OC)c1OC	45% (inactive)
CC1=C(C(=O)Nc2ccc(Br)cc2)C(c2ccccc2)NC(=O)N1 (stereo unspecified)	18% (inactive)
Cc1ccc(CSCCNC(=O)CN(c2cccc(C)c2)S(C)(=O)=O)cc1	18% (inactive)
O=C(CCCN1C(=O)c2cccc3cccc(c23)C1=O)N1CCCCC1	29% (inactive)
COc1ccc(Cl)cc1/C=C1\C(=O)NC(=S)N(c2cccc(Cl)c2Cl)C1=O	8% (inactive)
C/C(=N/NC(=O)c1ccc2c(c1)OCO2)c1ccc(Br)s1	13% (inactive)
CN1CCN(C2=NC(=O)/C(=C/c3ccc4c(c3)OCO4)S2)CC1	8% (inactive)
N/C(Cc1ccc([N+](=O)[O-])cc1)=N\OC(=O)c1ccc([N+](=O)[O-])cc1	6% (inactive)
O=C1/C(=C/c2cccc(O)c2)SC(=S)N1c1cccc(Cl)c1	19% (inactive)

SMILES	inhibition
N#C/C(=C/Nc1cc(Cl)cc(Cl)c1)c1nc(-c2ccc3c(c2)OCO3)cs1	39% (inactive)
CSCCC(NC(=O)c1ccccc1)C(=O)OCC(=O)Nc1cc(C)on1 (stereo unspecified)	11% (inactive)
CCOc1ccc(C(=O)Nc2cccc(S(N)(=O)=O)c2)cc1Br	4% (inactive)
COc1cc2ccccc2cc1C(=O)Nc1ccc(Cl)c(Cl)c1	24% (inactive)
CC(C)(O)C#CCN1CCOCC1	0% (inactive)
COc1cc(C(=S)N2CCOCC2)cc(I)c1O	45% (inactive)
Cc1ccc(-c2nc3ccccc3o2)cc1NC(=S)NC(=O)c1ccccc1C	12% (inactive)
CC1=C(C(=O)Nc2ccc(Br)cc2)C(c2ccc(Br)cc2)NC(=S)N1 (stereo unspecified)	11% (inactive)
COc1ccc(C(=O)NC(=S)Nc2ccc([N+](=O)[O-])cc2C)cc1Cl	18% (inactive)
Cc1ccc(-c2nc3cc(Cl)ccc3o2)cc1NC(=O)c1cccc(Cl)c1	15% (inactive)
Cc1ccc(-c2csc(/C(C#N)=C/Nc3cccc(F)c3)n2)cc1	4% (inactive)
CC(=O)c1ccc(N2CCCCC2C)c(F)c1 (stereo unspecified)	0% (inactive)
O=C(CN1C(=O)C2C3CCC(C3)C2C1=O)Nc1ccccc1 (stereo unspecified)	14% (inactive)
Cc1cc2c(cc1C)CN(c1cccc(C(=O)N/N=C/c3ccc(N(C)C)cc3)c1)C2	47% (inactive)
CCc1ccc(/C=C2\SC(=O)NC2=O)cc1	4% (inactive)
O=C(/C=C/c1ccc2c(c1)OCO2)NCc1ccc(Cl)cc1Cl	11% (inactive)
O=C1C(=O)N(c2nc3ccccc3s2)C(c2ccccc2F)/C1=C(/O)c1ccccc1 (stereo unspecified)	8% (inactive)
CC(NC(=O)/C(C#N)=C/c1ccc(N(C)C)c(Br)c1)c1ccccc1 (stereo unspecified)	15% (inactive)
CC(=O)N1N=C(c2ccc(N(C)C)cc2)CC1c1ccccc1 (stereo unspecified)	11% (inactive)
c1cc2ccc3ccc(CN4CCOCC4)c4ccc(c1)c2c34	0% (inactive)
O=C1NC(=S)S/C1=C\c1ccc(OS(=O)(=O)c2cccc([N+](=O)[O-])c2)cc1	31% (inactive)
COc1ccccc1OCC(=O)N/N=C/c1ccc(C)cc1C	11% (inactive)
CCOC(=O)/C(C#N)=C1/C=C(c2ccccc2)N=C(c2ccccc2)N1	16% (inactive)
CCc1nc(NC(=O)NS(=O)(=O)c2ccccc2C(=O)OC)nc(OC)n1	6% (inactive)

SMILES	inhibition
COc1ccc(C(=O)NNC(N)=S)cc1	0% (inactive)
Cc1cc2ncn(S(=O)(=O)c3ccc(Cl)c([N+](=O)[O-])c3)c2cc1C	23% (inactive)
O=c1[nH]c2ccccc2c(O)c1-c1ccccc1[N+](=O)[O-]	1% (inactive)
O=C(CSc1nc2ccccc2s1)NC1CCCCC1	0% (inactive)
O=C(COc1cccc(Cl)c1)N/N=C\c1ccc(O)cc1	1% (inactive)
Cc1ccc2oc(-c3ccc(NC(=O)/C=C/c4ccccc4)cc3O)nc2c1	22% (inactive)
Cc1ccc(S(=O)(=O)Nc2ccccn2)cc1C	0% (inactive)
CCOC(=O)c1ccc(Nc2cc(-c3ccccc3)ncn2)cc1	18% (inactive)
S=C(NCCOc1cccc2ccccc12)Nc1cccc2ccccc12	45% (inactive)
O=C1C2C3C=CC(C3)C2C(=O)N1/N=C/c1ccccc1I (stereo unspecified)	0% (inactive)
O=C1NC(=S)NC(=O)C1=Cc1ccc(-c2ccc(Cl)cc2[N+](=O)[O-])o1	42% (inactive)
CCOC(=O)c1c(C)oc2ccc(N(C(=O)c3ccncc3)S(=O)(=O)c3ccc(C)cc3)cc12	62% (active)
COc1ccc(NC(=O)c2ccc(C)c([N+](=O)[O-])c2)cc1	6% (inactive)
O=C(Nc1ccc(-c2nc(-c3ccccc3)c3cc(NC(=O)c4cccs4)ccc3n2)cc1)c1cccs1	52% (active)
COc1cc([N+](=O)[O-])ccc1NC(=O)c1cccc2ccccc12	26% (inactive)
O=S(=O)(N=C1C(Cl)=C(Cl)C(=NS(=O)(=O)c2ccccc2)C(Cl)=C1Cl)c1ccccc1	31% (inactive)
CC1=C(C(=O)OCC2CCCCC2)C(c2ccccc2F)NC(=O)N1 (stereo unspecified)	17% (inactive)
COc1ccc(C=C2C(=O)NC(=S)NC2=O)cc1OC(=O)c1cccc2ccccc12	26% (inactive)
CCOC(=O)CNC(=O)c1ccc([N+](=O)[O-])cc1	4% (inactive)
O=C(Nc1ccc2nn(-c3ccc(F)cc3)nc2c1)c1ccc(Cl)c([N+](=O)[O-])c1	52% (active)
CNC(=S)N/N=C/c1cccc(OCc2ccccc2F)c1	52% (active)
COc1ccc(C(=O)Nc2nccs2)c(OC)c1	4% (inactive)
COc1cc(C=C2C(=O)N(C)C(=O)N(C)C2=O)ccc1OCCOc1ccc(C)cc1	11% (inactive)
CCn1c2ccccc2c2cc(NC(=O)COc3ccccc3Cl)ccc21	7% (inactive)
